# Measured values published in PubChem BioAssay AID1159580 (chemical genetic matrix, 2015).
# Hit rate of the full screen: of about 5,500 compounds, about 2,000 (36%) were called active. Roughly 18% stayed inconclusive and do not appear here. The list shows a part of the results. Values without a mark were called inactive. No stated cut-off is given here; in the data, active means normalized growth mostly below about 0.91 (no sharp cut-off); inconclusive means no clear call, values can overlap the other calls; inactive means mostly above about 0.92.
# Test: chemical genetic growth profiling, strain panel (AID 1159580);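 further: tested at 20 µM; growth read once vehicle control cultures reached saturation at 30 °C; 1 = growth at the plate median or of vehicle wells; lower values mean less growth of the strain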
# Conditions: S. cerevisiae deletion strains, growth OD
# [1] = locus YAR019C, strain CDC15, hits give low values
# [2] = locus YBL105C, strain PKC1, hits give low values
# [3] = locus YBR135W, strain CKS1, hits give low values
# [4] = locus YBR136W, strain MEC1, hits give low values
# [5] = locus YBR160W, strain CDC28, hits give low values
# [6] = locus YDL017W, strain CDC7, hits give low values
# [7] = locus YDL028C, strain MPS1, hits give low values
# [8] = locus YDL101C, strain DUN1, hits give low values
# [9] = locus YDL108W, strain KIN28, hits give low values
# [10] = locus YDL132W, strain cdc53, hits give low values
# [11] = locus YDL214C, strain PRR2, hits give low values
# [12] = locus YDR052C, strain DBF4, hits give low values
# [13] = locus YDR054C, strain cdc34, hits give low values
# [14] = locus YDR226W, strain ADK1, hits give low values
# [15] = locus YDR477W, strain SNF1, hits give low values
# [16] = locus YER123W, strain YCK3, hits give low values
# [17] = locus YER133W, strain GLC7, hits give low values
# [18] = locus YFL009W, strain cdc4, hits give low values
# [19] = locus YFL029C, strain CAK1, hits give low values
# [20] = locus YFR003C, strain YPI1, hits give low values
# [21] = locus YFR019W, strain FAB1, hits give low values
# [22] = locus YFR028C, strain CDC14, hits give low values
# [23] = locus YGR040W, strain KSS1, hits give low values
# [24] = locus YGR052W, strain FMP48, hits give low values
# [25] = locus YGR092W, strain DBF2, hits give low values
# [26] = locus YHR030C, strain SLT2, hits give low values
# [27] = locus YHR079C, strain IRE1, hits give low values
# [28] = locus YHR082C, strain KSP1, hits give low values
# [29] = locus YHR205W, strain SCH9, hits give low values
# [30] = locus YIL147C, strain SLN1, hits give low values
# [31] = locus YJL095W, strain BCK1, hits give low values
# [32] = locus YJL128C, strain PBS2, hits give low values
# [33] = locus YJL157C, strain FAR1, hits give low values
# [34] = locus YJR016C, strain ILV3, hits give low values
# [35] = locus YJR066W, strain TOR1 (second series), hits give low values
# [36] = locus YJR066W, strain TOR1, hits give low values
# [37] = locus YKL048C, strain ELM1, hits give low values
# [38] = locus YKL067W, strain YNK1, hits give low values
# [39] = locus YKL101W, strain HSL1, hits give low values
# [40] = locus YKL193C, strain SDS22, hits give low values
# [41] = locus YKL203C, strain TOR2, hits give low values
# [42] = locus YLR113W, strain HOG1, hits give low values
# [43] = locus YLR133W, strain CKI1, hits give low values
# [44] = locus YLR403W, strain SFP1, hits give low values
# [45] = locus YML070W, strain DAK1, hits give low values
# [46] = locus YMR001C, strain CDC5, hits give low values
# [47] = locus YMR205C, strain PFK2 (second series), hits give low values
# [48] = locus YMR277W, strain FCP1, hits give low values
# [49] = locus YNL006W, strain LST8, hits give low values
# [50] = locus YNL020C, strain ARK1, hits give low values
# [51] = locus YNL161W, strain CBK1, hits give low values
# [52] = locus YNL183C, strain NPR1, hits give low values
# [53] = locus YNL207W, strain RIO2, hits give low values
# [54] = locus YNL222W, strain SSU72, hits give low values
# [55] = locus YNL307C, strain MCK1 (second series), hits give low values
# [56] = locus YOL078W, strain AVO1, hits give low values
# [57] = locus YOL136C, strain PFK27, hits give low values
# [58] = locus YOR061W, strain CKA2, hits give low values
# [59] = locus YOR119C, strain RIO1, hits give low values
# [60] = locus YOR231W, strain MKK1, hits give low values
# [61] = locus YOR329C, strain SCD5, hits give low values
# [62] = locus YPL031C, strain PHO85, hits give low values
# [63] = locus YPL153C, strain RAD53, hits give low values
# [64] = locus YPL204W, strain HRR25, hits give low values
# [65] = locus YPL209C, strain IPL1, hits give low values
# [66] = locus YPL256C, strain CLN2, hits give low values
# [67] = locus YPR025C, strain CCL1, hits give low values
# [68] = locus YPR106W, strain ISR1, hits give low values
# [69] = locus YPR111W, strain DBF20, hits give low values
# [70] = strain NNK1, hits give low values
# [71] = strain TSCII, hits give low values
smiles,measurement,setting,value
O=C1/C(=C/c2cccs2)COc2ccccc21,normalized growth,[1],0.903
same,normalized growth,[2],0.899 (active)
same,normalized growth,[3],0.913
same,normalized growth,[4],0.899
same,normalized growth,[5],0.908
same,normalized growth,[6],0.911
same,normalized growth,[7],0.9
same,normalized growth,[8],0.908 (active)
same,normalized growth,[9],0.901
same,normalized growth,[10],0.902
same,normalized growth,[11],0.793
same,normalized growth,[12],0.93
same,normalized growth,[13],0.88
same,normalized growth,[14],0.901
same,normalized growth,[15],0.779
same,normalized growth,[16],0.73
same,normalized growth,[17],0.765
same,normalized growth,[18],0.901
same,normalized growth,[19],0.897
same,normalized growth,[20],0.906
same,normalized growth,[21],0.884
same,normalized growth,[22],0.901
same,normalized growth,[23],0.766
same,normalized growth,[24],0.767
same,normalized growth,[25],0.684
same,normalized growth,[26],0.778 (active)
same,normalized growth,[27],0.871
same,normalized growth,[28],0.735
same,normalized growth,[29],0.783
same,normalized growth,[30],0.891 (active)
same,normalized growth,[31],0.832
same,normalized growth,[32],0.873
same,normalized growth,[33],0.789
same,normalized growth,[34],0.9
same,normalized growth,[35],0.603 (active)
same,normalized growth,[36],0.762
same,normalized growth,[37],0.873
same,normalized growth,[38],0.831
same,normalized growth,[39],0.829
same,normalized growth,[40],0.901
same,normalized growth,[41],0.853
same,normalized growth,[42],0.667 (active)
same,normalized growth,[43],0.86
same,normalized growth,[44],0.796
same,normalized growth,[45],0.802
same,normalized growth,[46],0.895
same,normalized growth,[47],0.831
same,normalized growth,[48],0.909
same,normalized growth,[49],0.916
same,normalized growth,[50],0.839
same,normalized growth,[51],0.906
same,normalized growth,[52],0.763
same,normalized growth,[53],0.9
same,normalized growth,[54],0.91
same,normalized growth,[55],0.803
same,normalized growth,[56],0.906
same,normalized growth,[57],0.816
same,normalized growth,[58],0.813
same,normalized growth,[59],0.833
same,normalized growth,[60],0.82
same,normalized growth,[61],0.9 (active)
same,normalized growth,[62],0.756
same,normalized growth,[63],0.777
same,normalized growth,[64],0.786
same,normalized growth,[65],0.894 (active)
same,normalized growth,[66],0.802 (active)
same,normalized growth,[67],0.911
same,normalized growth,[68],0.901
same,normalized growth,[69],0.907
same,normalized growth,[70],0.906
same,normalized growth,[71],0.895
CC1(C)c2ccccc2N(CCC(N)=O)C12C=Cc1c(ccc3ccccc13)O2 (configuration not stated),normalized growth,[1],0.972
same,normalized growth,[2],0.968
same,normalized growth,[3],0.97
same,normalized growth,[4],0.95
same,normalized growth,[5],0.971
same,normalized growth,[6],0.965
same,normalized growth,[7],0.969
same,normalized growth,[8],0.955
same,normalized growth,[9],0.944
same,normalized growth,[10],0.964
same,normalized growth,[11],0.901
same,normalized growth,[12],0.97
same,normalized growth,[13],0.956
same,normalized growth,[14],0.973
same,normalized growth,[15],0.939
same,normalized growth,[16],0.865
same,normalized growth,[17],0.927
same,normalized growth,[18],0.979
same,normalized growth,[19],0.964
same,normalized growth,[20],0.959
same,normalized growth,[21],0.943
same,normalized growth,[22],0.981
same,normalized growth,[23],0.92
same,normalized growth,[24],0.968
same,normalized growth,[25],0.906
same,normalized growth,[26],1.04
same,normalized growth,[27],0.973
same,normalized growth,[28],0.97
same,normalized growth,[29],0.956
same,normalized growth,[30],0.971
same,normalized growth,[31],0.975
same,normalized growth,[32],0.907
same,normalized growth,[33],0.896
same,normalized growth,[34],0.969
same,normalized growth,[35],0.891
same,normalized growth,[36],0.962
same,normalized growth,[37],0.912
same,normalized growth,[38],0.918
same,normalized growth,[39],0.908
same,normalized growth,[40],0.959
same,normalized growth,[41],0.985
same,normalized growth,[42],0.919
same,normalized growth,[43],0.944
same,normalized growth,[44],0.915
same,normalized growth,[45],0.883
same,normalized growth,[46],0.966
same,normalized growth,[47],0.926
same,normalized growth,[48],0.968
same,normalized growth,[49],0.986
same,normalized growth,[50],0.915
same,normalized growth,[51],0.966
same,normalized growth,[52],0.989
same,normalized growth,[53],0.96
same,normalized growth,[54],0.962
same,normalized growth,[55],0.922
same,normalized growth,[56],0.96
same,normalized growth,[57],0.907
same,normalized growth,[58],0.889
same,normalized growth,[59],0.968
same,normalized growth,[60],0.95
same,normalized growth,[61],0.971
same,normalized growth,[62],0.921
same,normalized growth,[63],0.931
same,normalized growth,[64],0.937
same,normalized growth,[65],0.966
same,normalized growth,[66],0.925
same,normalized growth,[67],0.973
same,normalized growth,[68],0.957
same,normalized growth,[69],0.963
same,normalized growth,[70],0.944
same,normalized growth,[71],0.97
